Test results as given in PubChem BioAssay.
The source made the active and inactive calls. The rule behind the calls is not given here.

Molecular target: Pantothenate synthetase (Mycobacterium tuberculosis (strain ATCC 25618 / H37Rv)) (UniProt P9WIL5)
Test: Coupled enzyme confirmation of inhibitors against recombinant Mtb PanC (AID 375);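 note: 0% = full reaction with vehicle and 100% = no enzyme background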
Details: coupled enzyme assay; at 10 µM, active compounds read high

Sequence of Pantothenate synthetase (Mycobacterium tuberculosis (strain ATCC 25618 / H37Rv)) (P9WIL5 whole entry, looked up): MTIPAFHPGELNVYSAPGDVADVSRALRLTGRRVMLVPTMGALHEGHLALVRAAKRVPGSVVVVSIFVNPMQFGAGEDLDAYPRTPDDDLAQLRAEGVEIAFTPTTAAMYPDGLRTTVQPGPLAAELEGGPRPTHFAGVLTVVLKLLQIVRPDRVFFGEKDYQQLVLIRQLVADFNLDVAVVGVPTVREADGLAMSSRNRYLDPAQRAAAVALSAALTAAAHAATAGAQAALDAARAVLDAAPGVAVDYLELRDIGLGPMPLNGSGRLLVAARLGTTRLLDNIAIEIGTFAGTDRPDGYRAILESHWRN

Row | SMILES | inhibition
1 | CCC(=NC(C)c1ccccc1)c1c(O)n(C)c(=O)n(C)c1=O (configuration not stated) | 0% (inactive)
2 | CC(C)CCNC(=O)C(c1cccs1)N(CC1CCCO1)C(=O)Cn1nnc2ccccc21 (configuration not stated) | 0% (inactive)
3 | NC(=O)CSc1nnc(-c2cnccn2)n1-c1ccccc1 | 0% (inactive)
4 | CC12C(=O)N(CCC(=O)O)C(=O)C1C1C=CC2C1 (configuration not stated) | 0% (inactive)
5 | CCOC(=O)c1cc2c(=O)n3cccc(C)c3nc2n(Cc2ccco2)c1=NC(=O)c1cccnc1 | 0% (inactive)
6 | CC(C)NC(=O)CSc1nnc(-c2ccc(C(C)(C)C)cc2)n1C | 1% (inactive)
7 | Cc1ccc(CCNC(=O)C2CCC(=O)N2C2CCCC2)cc1 (configuration not stated) | 0% (inactive)
8 | CN1CCN(CC(=O)N2c3ccccc3C(=O)Nc3cccnc32)CC1 | 4% (inactive)
9 | Cc1csc2nc(CSc3nc4ccccc4o3)c(Br)n12 | 0% (inactive)
10 | CC(C)(C)NC(=O)CN(C(=O)C1CSC(=O)C1)c1ccc2c(c1)OCCO2 (configuration not stated) | 0% (inactive)
11 | CCOC(=O)N1CCN(C(=O)c2cn(CC)c3cc(N4CCN(C)CC4)c(F)cc3c2=O)CC1 | 0% (inactive)
12 | CCCOc1ccc(C2c3c(oc4ccccc4c3=O)C(=O)N2CCCN2CCOCC2)cc1 (configuration not stated) | 4% (inactive)
13 | O=C(NCN1CCCCC1)c1cnccn1 | 0% (inactive)
14 | CCCN1CCN(CCCNC(=O)C2CCCN(c3nc4ccc(OCC)cc4s3)C2)CC1 (configuration not stated) | 1% (inactive)
15 | COc1ccc(N2CCN(c3oc(COc4ccccc4Cl)nc3C#N)CC2)cc1 | 0% (inactive)
16 | Nc1ncnc2nc(SCCN3CCCCC3)[nH]c12 | 4% (inactive)
17 | COc1cccc(-c2cc(C(F)(F)F)nc(NCc3ccco3)n2)c1 | 0% (inactive)
